Residue numbers refer to the chain shown, from its start.
Columns and labels:
Assay in all cases: PBM; 200 nM protein, PBS
Conditions in all cases: dsDNA, one strand shown
SIX6 [1] = target: T1, SIX6 (Homo sapiens, UniProt O95475 114-200, L167I)
T1 sequence: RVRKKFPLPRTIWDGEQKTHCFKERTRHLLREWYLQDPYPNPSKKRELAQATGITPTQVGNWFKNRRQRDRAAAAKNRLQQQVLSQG

SIX6 [2] = target: T2, SIX6 (Homo sapiens, UniProt O95475 114-200, L143V)
T2 sequence: T1 sequence with L30V, I54L

SIX6 [3] = target: T3, SIX6 (Homo sapiens, UniProt O95475 114-200, H141N)
T3 sequence: T1 sequence with H28N, I54L

SIX6 [4] = target: T4, SIX6 (Homo sapiens, UniProt O95475 114-200, T165P)
T4 sequence: T1 sequence with T52P, I54L

SIX6 [5] = target: T5, SIX6 (Homo sapiens, UniProt O95475 114-200, L167M)
T5 sequence: T1 sequence with I54M

SIX6 [6] = target: T6, SIX6 (Homo sapiens, UniProt O95475 114-200, L143M)
T6 sequence: T1 sequence with L30M, I54L

SIX6 [7] = target: T7, SIX6 (Homo sapiens, UniProt O95475 114-200, L143I)
T7 sequence: T1 sequence with L30I, I54L

SIX6 [8] = target: T8, SIX6 (Homo sapiens, UniProt O95475 114-200, T165G)
T8 sequence: T1 sequence with T52G, I54L

SIX6 [9] = target: T9, SIX6 (Homo sapiens, UniProt O95475 114-200, T139Q)
T9 sequence: T1 sequence with T26Q, I54L

SIX6 [10] = target: T10, SIX6 (Homo sapiens, UniProt O95475 114-200, T165A)
T10 sequence: T1 sequence with T52A, I54L

SIX6 [11] = target: T11, SIX6 (Homo sapiens, UniProt O95475 114-200, L167V)
T11 sequence: T1 sequence with I54V

SIX6 [12] = target: T12, SIX6 (Homo sapiens, UniProt O95475 114-200)
T12 sequence: T1 sequence with I54L

SIX6 [13] = target: T13, SIX6 (Homo sapiens, UniProt O95475 114-200, T165I)
T13 sequence: T1 sequence with T52I, I54L

HOXA7 [14] = target: HOXA7 (Homo sapiens, UniProt P31268 116-202)
HOXA7 [15] = target: HOXA7 (Homo sapiens, UniProt P31268 116-202, W177C)
HOXB6 = HOXB6 (Homo sapiens, UniProt P17509 132-218, K202E)
Sequence of HOXB6 (P17509 132-218 K202E): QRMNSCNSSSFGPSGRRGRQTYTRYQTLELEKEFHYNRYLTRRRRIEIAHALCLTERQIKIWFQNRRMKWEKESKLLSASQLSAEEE

Sequence of HOXA7 (Homo sapiens, UniProt P31268 116-202, W177C) (P31268 116-202 W177C): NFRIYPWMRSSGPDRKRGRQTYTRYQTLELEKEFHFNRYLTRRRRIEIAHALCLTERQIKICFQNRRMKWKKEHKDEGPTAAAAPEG
Sequence of HOXA7 (Homo sapiens, UniProt P31268 116-202) (P31268 116-202): as the sequence (P31268 116-202 W177C) above, with C62W counted along it

CAGCGCCG
binding signal (SIX6 [1]): 8.83 upbm affinity estimate (log intensity, higher = more binding, comparable within an allelic series)
binding signal (SIX6 [2]): 8.75 upbm affinity estimate (log intensity, higher = more binding, comparable within an allelic series)
binding signal (SIX6 [3]): 8.78 upbm affinity estimate (log intensity, higher = more binding, comparable within an allelic series)
binding signal (SIX6 [4]): 8.87 upbm affinity estimate (log intensity, higher = more binding, comparable within an allelic series)
binding signal (SIX6 [5]): 8.78 upbm affinity estimate (log intensity, higher = more binding, comparable within an allelic series)
binding signal (SIX6 [6]): 8.76 upbm affinity estimate (log intensity, higher = more binding, comparable within an allelic series)
binding signal (SIX6 [7]): 8.8 upbm affinity estimate (log intensity, higher = more binding, comparable within an allelic series)
binding signal (SIX6 [8]): 8.83 upbm affinity estimate (log intensity, higher = more binding, comparable within an allelic series)
binding signal (SIX6 [9]): 8.77 upbm affinity estimate (log intensity, higher = more binding, comparable within an allelic series)
binding signal (SIX6 [10]): 8.74 upbm affinity estimate (log intensity, higher = more binding, comparable within an allelic series)
binding signal (SIX6 [11]): 8.79 upbm affinity estimate (log intensity, higher = more binding, comparable within an allelic series)
binding signal (SIX6 [12]): 8.78 upbm affinity estimate (log intensity, higher = more binding, comparable within an allelic series)
binding signal (SIX6 [13]): 8.74 upbm affinity estimate (log intensity, higher = more binding, comparable within an allelic series)

AGCGCAGG
binding signal (SIX6 [1]): 9.08 upbm affinity estimate (log intensity, higher = more binding, comparable within an allelic series)
binding signal (SIX6 [2]): 8.96 upbm affinity estimate (log intensity, higher = more binding, comparable within an allelic series)
binding signal (HOXA7 [14]): 8.41 upbm affinity estimate (log intensity, higher = more binding, comparable within an allelic series)
binding signal (SIX6 [3]): 9.05 upbm affinity estimate (log intensity, higher = more binding, comparable within an allelic series)
binding signal (SIX6 [4]): 8.99 upbm affinity estimate (log intensity, higher = more binding, comparable within an allelic series)
binding signal (SIX6 [5]): 9.06 upbm affinity estimate (log intensity, higher = more binding, comparable within an allelic series)
binding signal (SIX6 [6]): 9.04 upbm affinity estimate (log intensity, higher = more binding, comparable within an allelic series)
binding signal (SIX6 [7]): 9.01 upbm affinity estimate (log intensity, higher = more binding, comparable within an allelic series)
binding signal (SIX6 [8]): 9.15 upbm affinity estimate (log intensity, higher = more binding, comparable within an allelic series)
binding signal (SIX6 [9]): 9.1 upbm affinity estimate (log intensity, higher = more binding, comparable within an allelic series)
binding signal (SIX6 [10]): 9.08 upbm affinity estimate (log intensity, higher = more binding, comparable within an allelic series)
binding signal (SIX6 [11]): 9.04 upbm affinity estimate (log intensity, higher = more binding, comparable within an allelic series)
binding signal (SIX6 [12]): 9.02 upbm affinity estimate (log intensity, higher = more binding, comparable within an allelic series)
binding signal (SIX6 [13]): 9.03 upbm affinity estimate (log intensity, higher = more binding, comparable within an allelic series)
binding signal (HOXA7 [15]): 8.31 upbm affinity estimate (log intensity, higher = more binding, comparable within an allelic series)

CGCTCCGC
binding signal (SIX6 [1]): 8.79 upbm affinity estimate (log intensity, higher = more binding, comparable within an allelic series)
binding signal (SIX6 [2]): 8.89 upbm affinity estimate (log intensity, higher = more binding, comparable within an allelic series)
binding signal (SIX6 [3]): 8.83 upbm affinity estimate (log intensity, higher = more binding, comparable within an allelic series)
binding signal (SIX6 [4]): 8.94 upbm affinity estimate (log intensity, higher = more binding, comparable within an allelic series)
binding signal (SIX6 [5]): 8.9 upbm affinity estimate (log intensity, higher = more binding, comparable within an allelic series)
binding signal (SIX6 [6]): 8.87 upbm affinity estimate (log intensity, higher = more binding, comparable within an allelic series)
binding signal (SIX6 [7]): 8.84 upbm affinity estimate (log intensity, higher = more binding, comparable within an allelic series)
binding signal (HOXB6): 9.03 upbm affinity estimate (log intensity, higher = more binding, comparable within an allelic series)
binding signal (SIX6 [8]): 8.81 upbm affinity estimate (log intensity, higher = more binding, comparable within an allelic series)
binding signal (SIX6 [9]): 8.84 upbm affinity estimate (log intensity, higher = more binding, comparable within an allelic series)
binding signal (SIX6 [10]): 8.85 upbm affinity estimate (log intensity, higher = more binding, comparable within an allelic series)
binding signal (SIX6 [11]): 8.79 upbm affinity estimate (log intensity, higher = more binding, comparable within an allelic series)
binding signal (SIX6 [12]): 8.81 upbm affinity estimate (log intensity, higher = more binding, comparable within an allelic series)
binding signal (SIX6 [13]): 8.82 upbm affinity estimate (log intensity, higher = more binding, comparable within an allelic series)

CGGGCCCC
binding signal (SIX6 [1]): 8.63 upbm affinity estimate (log intensity, higher = more binding, comparable within an allelic series)
binding signal (SIX6 [2]): 8.6 upbm affinity estimate (log intensity, higher = more binding, comparable within an allelic series)
binding signal (SIX6 [3]): 8.71 upbm affinity estimate (log intensity, higher = more binding, comparable within an allelic series)
binding signal (SIX6 [4]): 8.8 upbm affinity estimate (log intensity, higher = more binding, comparable within an allelic series)
binding signal (SIX6 [5]): 8.68 upbm affinity estimate (log intensity, higher = more binding, comparable within an allelic series)
binding signal (SIX6 [6]): 8.6 upbm affinity estimate (log intensity, higher = more binding, comparable within an allelic series)
binding signal (SIX6 [7]): 8.75 upbm affinity estimate (log intensity, higher = more binding, comparable within an allelic series)
binding signal (SIX6 [8]): 8.71 upbm affinity estimate (log intensity, higher = more binding, comparable within an allelic series)
binding signal (SIX6 [9]): 8.68 upbm affinity estimate (log intensity, higher = more binding, comparable within an allelic series)
binding signal (SIX6 [10]): 8.73 upbm affinity estimate (log intensity, higher = more binding, comparable within an allelic series)
binding signal (SIX6 [11]): 8.59 upbm affinity estimate (log intensity, higher = more binding, comparable within an allelic series)
binding signal (SIX6 [12]): 8.64 upbm affinity estimate (log intensity, higher = more binding, comparable within an allelic series)
binding signal (SIX6 [13]): 8.66 upbm affinity estimate (log intensity, higher = more binding, comparable within an allelic series)

GCAGTGGC
binding signal (SIX6 [1]): 8.87 upbm affinity estimate (log intensity, higher = more binding, comparable within an allelic series)
binding signal (SIX6 [2]): 8.89 upbm affinity estimate (log intensity, higher = more binding, comparable within an allelic series)
binding signal (SIX6 [3]): 8.95 upbm affinity estimate (log intensity, higher = more binding, comparable within an allelic series)
binding signal (SIX6 [4]): 8.89 upbm affinity estimate (log intensity, higher = more binding, comparable within an allelic series)
binding signal (SIX6 [5]): 8.96 upbm affinity estimate (log intensity, higher = more binding, comparable within an allelic series)
binding signal (SIX6 [6]): 8.94 upbm affinity estimate (log intensity, higher = more binding, comparable within an allelic series)
binding signal (SIX6 [7]): 8.96 upbm affinity estimate (log intensity, higher = more binding, comparable within an allelic series)
binding signal (SIX6 [8]): 8.99 upbm affinity estimate (log intensity, higher = more binding, comparable within an allelic series)
binding signal (SIX6 [9]): 8.93 upbm affinity estimate (log intensity, higher = more binding, comparable within an allelic series)
binding signal (SIX6 [10]): 8.93 upbm affinity estimate (log intensity, higher = more binding, comparable within an allelic series)
binding signal (SIX6 [11]): 8.89 upbm affinity estimate (log intensity, higher = more binding, comparable within an allelic series)
binding signal (SIX6 [12]): 8.98 upbm affinity estimate (log intensity, higher = more binding, comparable within an allelic series)
binding signal (SIX6 [13]): 8.94 upbm affinity estimate (log intensity, higher = more binding, comparable within an allelic series)

GGATATCA
binding signal (SIX6 [1]): 11.4 upbm affinity estimate (log intensity, higher = more binding, comparable within an allelic series)
binding signal (SIX6 [2]): 10.4 upbm affinity estimate (log intensity, higher = more binding, comparable within an allelic series)
binding signal (SIX6 [3]): 11.4 upbm affinity estimate (log intensity, higher = more binding, comparable within an allelic series)
binding signal (SIX6 [4]): 9.53 upbm affinity estimate (log intensity, higher = more binding, comparable within an allelic series)
binding signal (SIX6 [5]): 10.9 upbm affinity estimate (log intensity, higher = more binding, comparable within an allelic series)
binding signal (SIX6 [6]): 11.1 upbm affinity estimate (log intensity, higher = more binding, comparable within an allelic series)
binding signal (SIX6 [7]): 10.4 upbm affinity estimate (log intensity, higher = more binding, comparable within an allelic series)
binding signal (SIX6 [8]): 11.3 upbm affinity estimate (log intensity, higher = more binding, comparable within an allelic series)
binding signal (SIX6 [9]): 11.2 upbm affinity estimate (log intensity, higher = more binding, comparable within an allelic series)
binding signal (SIX6 [10]): 11.3 upbm affinity estimate (log intensity, higher = more binding, comparable within an allelic series)
binding signal (SIX6 [11]): 11.2 upbm affinity estimate (log intensity, higher = more binding, comparable within an allelic series)
binding signal (SIX6 [12]): 11.2 upbm affinity estimate (log intensity, higher = more binding, comparable within an allelic series)
binding signal (SIX6 [13]): 11.2 upbm affinity estimate (log intensity, higher = more binding, comparable within an allelic series)
